PL synth Enamine – blocks phospholipid synthesis in CHO cells, Enamine compounds; ZR-82 CHO cells, pyrene fatty acid UV survival, CellTiter Blue; peroxisome-deficient CHO-K1 mutant line; plus DGAT-1, DGAT-2 and ACAT inhibitors; calls only at 10 µM; actives 0.4% (n = 20,000); AID 1347385;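 active = cell survival signal 2 SD away from solvent-only control wells, confirmed on one or two retests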;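 note: 3 h compound exposure then viability read about one day after UV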
Numbers without * were called inactive. The sample as a whole holds a higher share of hits than the screen did.

Results for COCCNC(=S)N/N=C/c1cccs1 ?
PL synth Enamine: inactive

What do the screens show for `Cn1cccc1C=C(c1nc2ccccc2s1)c1nc2ccccc2s1`?
PL synth Enamine: active

Results for O=S(=O)(Nc1ccc2c(c1)OCCO2)c1ccc2c(c1)CCCC2 ?
PL synth Enamine: inactive

Results for S=c1oc2ccc(Cl)cc2n1CN1CCCCCC1 ?
PL synth Enamine: inactive

Results for Cc1noc(C)c1CCC(=O)NC1=NCCS1 ?
PL synth Enamine: inactive

How did C=CCN1C(=O)C(=O)N(Cc2cc3c(cc2Br)OCO3)C1=O do in these assays?
PL synth Enamine: inactive

Results for O=C(c1ccccc1)C(Sc1nnc(-c2ccc3c(c2)OCO3)o1)c1ccccc1 (stereo unspecified) ?
PL synth Enamine: active

Results for COc1ccc(OC)c(N=Nc2c(C)nn(-c3ccccc3)c2N)c1 ?
PL synth Enamine: inactive

Results for CN(C)S(=O)(=O)N1CCN(c2ccc([N+](=O)[O-])c(NC3CC3)c2)CC1 ?
PL synth Enamine: inactive

Results for CC(C)(C)N/N=C/c1cc(Br)c(O)c(Br)c1 ?
PL synth Enamine: inactive

Results for FC(F)Sc1ccc(NC(=S)NC2CCC(NC(=S)Nc3ccc(SC(F)F)cc3)CC2)cc1 (stereo unspecified) ?
PL synth Enamine: inactive

How did Cc1cc(NC(=O)COC(=O)C(C)N2C(=O)C3CC=CCC3C2=O)no1 (stereo unspecified) do in these assays?
PL synth Enamine: inactive

How did c1cc2c(cc1-c1csc(N3CCOCC3)n1)OCCO2 do in these assays?
PL synth Enamine: inactive

What do the screens show for `Cc1nc(N)sc1N=Nc1c(Cl)cc(Cl)cc1Cl`?
PL synth Enamine: inactive

What do the screens show for `Cc1ccc(/C=C(\Cl)c2nc3sc(C)c(C)c3c(=O)[nH]2)s1`?
PL synth Enamine: inactive

How did FC(F)Oc1ccc(NC(=S)NC2CCCCCCC2)cc1 do in these assays?
PL synth Enamine: active

How did Clc1cccc(NN=C2c3ccccc3-c3ccccc32)c1 do in these assays?
PL synth Enamine: active

Results for CN=c1scc(-c2ccc(OC(F)F)cc2)n1/N=C/c1cc(OC)c(O)c(OC)c1 ?
PL synth Enamine: inactive

Results for c1ccc2c(c1)CC/C(=N\Nc1nc3ccccc3s1)C2 ?
PL synth Enamine: inactive

Results for O=S(=O)(Nc1c2c(nc3ccccc13)CCCC2)c1ccc(F)c(F)c1 ?
PL synth Enamine: inactive

What do the screens show for `CCCCS(=O)(=O)C1CCS(=O)(=O)C1` (stereo unspecified)?
PL synth Enamine: inactive

Results for Clc1ccc(NN=C2c3ccccc3-c3ccccc32)cc1Cl ?
PL synth Enamine: inactive

How did Clc1ccc2nc(CSc3nnc(C4CC4)o3)cn2c1 do in these assays?
PL synth Enamine: inactive

How did O=[N+]([O-])c1ccccc1OCc1nc2ccccc2o1 do in these assays?
PL synth Enamine: inactive

What do the screens show for `COC(=O)c1sccc1NC(=O)/C=C/c1cccs1`?
PL synth Enamine: inactive

How did c1ccc(-c2nnc(-c3ccc4c(c3)OCO4)nc2-c2ccccc2)cc1 do in these assays?
PL synth Enamine: inactive

Results for S=C(NNc1ccnc2cc(Cl)ccc12)Nc1ccc(Cl)cc1Cl ?
PL synth Enamine: active

Results for CN(C)c1ccc(N=Nc2ccccc2Br)cc1 ?
PL synth Enamine: active

What do the screens show for `Fc1ccc2c(c1)/C(=N\Nc1nc3ccccc3s1)CCS2`?
PL synth Enamine: active

Results for O=S(=O)(Nc1ccc2c(c1)CCC2)c1ccc(F)cc1 ?
PL synth Enamine: inactive

How did CCOC(=O)c1sc(N=Nc2c(O)[nH]c(=S)[nH]c2=O)c(C(=O)OCC)c1C do in these assays?
PL synth Enamine: inactive

Results for O=C1Nc2ccc([N+](=O)[O-])cc2C12NNc1ccccc1O2 (stereo unspecified) ?
PL synth Enamine: active

What do the screens show for `O=c1oc2ccccc2c(O)c1C=Nc1ccc(Cl)cn1`?
PL synth Enamine: inactive

What do the screens show for `CCOC(=O)c1c(C)[nH]c(C(=O)O)c1C`?
PL synth Enamine: inactive

How did Cc1nc(SCC(=O)NN2C(=O)NC3(CCC(C)CC3)C2=O)n(CC(C)C)c1C (stereo unspecified) do in these assays?
PL synth Enamine: inactive

How did O=[N+]([O-])c1ccc(N=Nc2c(O)[nH]c3ccc(Br)cc23)cc1 do in these assays?
PL synth Enamine: active

What do the screens show for `CC(=O)NC1=NN(C(C)=O)C2(CCCCC2)S1`?
PL synth Enamine: inactive

Results for O=[N+]([O-])c1cc(S(=O)(=O)Nc2ccc(Cl)cc2)ccc1NNS(=O)(=O)c1ccc2c(c1)OCCO2 ?
PL synth Enamine: inactive

Results for O=[N+]([O-])c1ccc(N2CCN(CCO)CC2)cc1SCCO ?
PL synth Enamine: inactive

Results for Cc1nn(-c2ccccc2)c(N)c1N=Nc1ccccc1OC(F)F ?
PL synth Enamine: active

Results for Cc1nc(N)sc1N=Nc1cc(C(F)(F)F)ccc1Cl ?
PL synth Enamine: active

Results for S=C(NN=C1C2CC3CC(C2)CC1C3)Nc1ccc(Cl)c(Cl)c1 ?
PL synth Enamine: inactive

How did c1cncc(-c2nc(NC3CCCC3)c3c4c(sc3n2)CCC4)c1 do in these assays?
PL synth Enamine: inactive

How did O=C(Cn1cc(C(F)(F)F)cc(Cl)c1=O)c1ccc(Br)s1 do in these assays?
PL synth Enamine: inactive

What do the screens show for `O=C(NCc1ccco1)c1cc2c(s1)CCCC2`?
PL synth Enamine: inactive

What do the screens show for `CC(C)(C)C1CCc2c(sc3[nH]c(=S)[nH]c(=S)c23)C1` (stereo unspecified)?
PL synth Enamine: inactive

Results for O=C(/C=C/c1cccs1)NC1CCCC1 ?
PL synth Enamine: inactive

What do the screens show for `O=C1/C(=C/c2ccc(Br)s2)CCc2ccccc21`?
PL synth Enamine: inactive

How did N=C(N)N=Nc1c(O)[nH]c2ccccc12 do in these assays?
PL synth Enamine: inactive

What do the screens show for `c1ccc(-n2c(Sc3ncnc4c3oc3ccccc34)nnc2C2COc3ccccc3O2)cc1` (stereo unspecified)?
PL synth Enamine: inactive

How did Cc1cc(C)c(C)c(S(=O)(=O)N2c3ccccc3CC2C)c1C (stereo unspecified) do in these assays?
PL synth Enamine: inactive

How did Cc1nc(SC(C)C(N)=O)nc(C)c1C (stereo unspecified) do in these assays?
PL synth Enamine: inactive

What do the screens show for `CN(C)S(=O)(=O)c1ccc(Cl)c(N=Nc2sc(N)nc2-c2cc(F)ccc2F)c1`?
PL synth Enamine: inactive

How did C(=C(c1nc2ccccc2s1)c1nc2ccccc2s1)c1ccc(-c2ccccc2)cc1 do in these assays?
PL synth Enamine: inactive

Results for Nc1nc(-c2ccccc2)c(N=Nc2ccc3c(c2)OCO3)s1 ?
PL synth Enamine: active

How did COc1ccccc1N=Nc1c(O)ccc2ccccc12 do in these assays?
PL synth Enamine: inactive

Results for CCC/C=C(\CC)C[N+]1(C)CCCCC1 ?
PL synth Enamine: inactive

How did CCN(CC)S(=O)(=O)c1ccc(N/N=C2\CCSc3ccc(F)cc32)nc1 do in these assays?
PL synth Enamine: inactive

What do the screens show for `O=[N+]([O-])c1ccc(N2CCNCC2)cc1NC1C2CC3CC(C2)CC1C3` (stereo unspecified)?
PL synth Enamine: active

Results for CN(C)S(=O)(=O)c1ccc(N=Nc2sc(N)nc2-c2cc(F)ccc2F)cc1 ?
PL synth Enamine: inactive

What do the screens show for `O=C(O)c1cc2c(s1)CCCCCC2`?
PL synth Enamine: inactive

How did CC(CC(=O)NC1=NCCS1)n1ccnc1 (stereo unspecified) do in these assays?
PL synth Enamine: inactive

How did O=S(=O)(Nc1ccc2c(c1)OCO2)c1cc(Cl)ccc1Cl do in these assays?
PL synth Enamine: inactive

Results for O=[N+]([O-])c1ccc(NN=C2C3CC4CC2CC(O)(C4)C3)c([N+](=O)[O-])c1 ?
PL synth Enamine: inactive

How did C(=N\N(c1ccccc1)c1ccccc1)/c1cn(-c2ccccc2)nc1-c1cc2ccccc2o1 do in these assays?
PL synth Enamine: inactive

How did Cc1ccc(/C=C2\N=C(c3ccc(C(C)(C)C)cc3)OC2=O)cc1 do in these assays?
PL synth Enamine: inactive

Results for O=[N+]([O-])c1ccc(N2CCNCC2)c(S(=O)(=O)N2CCOCC2)c1 ?
PL synth Enamine: inactive

From PubChem
